Test results from PubChem BioAssay (NCI).
Values joined by “and” are separate entries in the source; they are usually repeats but may differ in a detail not shown here. Equal entries are not always repeated. The panel holds about 83,000 compounds, 20% with a hit somewhere; the sample as a whole holds those more often.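 Method: cells in 96-well plates; compound added at one concentration; 48 h incubation; percent growth measured; values under 10 scored active.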 Active and inactive are the calls of the source.

The molecules below were run on MDA-MB-468 breast (assay: NCI-60 one-dose screen, 48 h (100 = growth as untreated, 0 = no growth, -100 = all killed)). Settings: 10 µM unless noted.

Q: `COc1ccc(/C=C/c2nc(Nc3ccc(S(=O)(=O)Nc4nc(C)cc(C)n4)cc3)c3ccccc3n2)cc1` was tested. Which growth did it give?
A: 24% (inactive)

Q: `NC(N)=Nc1ccc(Oc2cccc(Nc3cccc(C(F)(F)F)c3)c2)cn1` was tested. Which growth did it give?
A: -37.1% (active)

Q: How did the growth turn out when `O=C(O)c1ccc(NCc2cn(-c3ccc(C(F)(F)F)cc3)nc2-c2ccc(C(=O)O)cc2)cc1` was run?
A: 123% (inactive)

Q: `O=c1[nH]c(O)c(/C=C2/C=Nc3ccccc32)[nH]1` was tested. Which growth did it give?
A: 66.1% (inactive)

Q: Which growth does the source give for `CCCCN[C@H]1CC[C@@]2(C)[C@@H](CC[C@@]3(C)[C@H]2[C@H](O)C[C@H]2/C(=C(\CCC=C(C)C)C(=O)OC)[C@@H](OC(C)=O)C[C@@]23C)[C@@H]1C` here?
A: 88.9% (inactive)

Q: How did the growth turn out when `O=C(Nc1cccc2[nH]c(C(F)(F)F)nc12)c1ccc(-n2cnnn2)cc1` was run?
A: 80% (inactive)

Q: Which growth does the source give for `C=C[C@@]1(C)CC(=O)[C@@H](C(C)(C)c2cn(C)c3ccc(Br)cc23)C[C@@H]1O[Si](C)(C)C(C)(C)C` here?
A: 100% (inactive)

Q: For `CC/C=C\C[C@H]1CC=C2C(=O)C=C[C@@H]2CC=CCCCC(=O)O[C@@H](CCCCC)CC=C2C(=O)C=C[C@@H]2CC=CCCCC(=O)O[C@@H](CCCCC)CC=C2C(=O)C=C[C@@H]2CC=CCCCC(=O)O[C@@H](CCCCC)CC=C2C(=O)C=C[C@@H]2CC=CCCCC(=O)O1`, which growth is on record?
A: 29.8% [7.9 µM] (inactive)

Q: `Cc1cc2oc(=O)cc(CP(=O)(O)O)c2cc1O` was tested. Which growth did it give?
A: 89.8% (inactive)

Q: How did the growth turn out when `CS(=O)(=O)c1ccc(-c2[nH]c3ccc(F)cc3c2/C=N/O)cc1` was run?
A: 93.7% (inactive)

Q: For `Cc1ccc(C(=O)CSc2nc(-c3ccc(Br)cc3)c(C#N)c(=O)[nH]2)cc1`, which growth is on record?
A: 92.2% (inactive)

Q: For `CCCCCCC/C=C/[C@H]1O[C@]23C(=O)C[C@@]4(C[C@@H](OC5OC(CO)C(O)C(O)C5O)C[C@@H]4[C@H]2C=C1C)OC3=O` (stereo not given in full), which growth is on record?
A: 25.7% (inactive)

Q: How did the growth turn out when `CCOc1cc(F)c([N+](=O)[O-])cc1[N+](=O)[O-]` was run?
A: -35.2% (active)

Q: How did the growth turn out when `O=C1C(Cl)=C(Nc2ccc(S(=O)(=O)N3CCOCC3)cc2)C(=O)c2ccccc21` was run?
A: 74.1% (inactive)

Q: Which growth does the source give for `CC(C)NC(=O)N1C(=O)CCC1NNC(=O)c1ccc([N+](=O)[O-])cc1` (stereo not given) here?
A: 114% (inactive)

Q: With `COC12C=C/C(=C(/C(=O)OCCSc3ccnn3C)C(=O)CCCCCCCCC3(OC)C=C/C(=C(/C(=O)OCCSc4ccnn4C)C(=O)CCCCCCCC1)O3)O2` as the molecule, how does the growth read?
A: -6.23% (active)

Q: For `CCCCOc1ccc(/C(C)=N/Nc2cc(C)nc3ccc(Br)cc23)cc1`, which growth is on record?
A: 113% (inactive)

Q: For `O=c1c2cc(F)ccc2sc2c(N3CCNCC3)nc3ccc(F)cc3c12`, which growth is on record?
A: -59.9% (active)

Q: How did the growth turn out when `COc1cc(C(N)=O)cc(OC)c1OC` was run?
A: 103% (inactive)

Q: How did the growth turn out when `C#Cc1ccc(NC(=O)Cc2ccc(/C=C/C(=O)c3nccn3C)cc2)cc1` was run?
A: 33.8% (inactive)

Q: `CCOc1c(C#N)nnc2c(C#N)c(NC(=O)c3ccccc3)nn12` was tested. Which growth did it give?
A: 103% (inactive)

Q: Which growth does the source give for `Cc1ccc(-c2cnc3sc4ccc(Cl)cc4n23)cc1` here?
A: 103% (inactive)

Q: How did the growth turn out when `N=C1C=C(N)C(=O)c2ccccc21` was run?
A: -85.6% (active)

Q: For `O=C(Nc1ccccc1OC(=O)c1ccccc1)c1ccccc1`, which growth is on record?
A: 59% (inactive)

Q: With `COC(=O)c1c2c(c(C)[n+]([O-])c1C)C(=O)C=C(NCc1cccc(Cl)c1)C2=O` as the molecule, how does the growth read?
A: -66.3% (active)

Q: `O=C(Cc1ccc(/C=C/C(=O)c2ncc[nH]2)cc1)Nc1ccc(Cl)cc1` was tested. Which growth did it give?
A: 9.49% (active)

Q: For `CC(NC(N)=S)c1ccccc1` (stereo not given), which growth is on record?
A: -11.5% (active)

Q: For `COc1ccc2sc3cccc(NCCN(C)C)c3c(=O)c2c1`, which growth is on record?
A: 52.3% (inactive) and -82% (active)

Q: With `CC(C)(C)OC[C@@H]1N=C(c2ccc(Br)cc2)Nc2nc3ccccn3c2C1=O` as the molecule, how does the growth read?
A: 45.6% (inactive)

Q: How did the growth turn out when `CN1CCN(Cc2ccc(NC(=O)c3cncc(C#Cc4cnc5ccc(OCC6(C)COC6)nn45)c3)cc2C(F)(F)F)CC1` was run?
A: -73.8% (active)

Q: For `Cc1ccc2[nH]c(=O)c3c(c2c1)OC(N)=C(C#N)C31c2cc(Br)ccc2-c2ccc(Br)cc21`, which growth is on record?
A: 55.4% (inactive)

Q: With `c1ccc2c(Nc3cccc4ccccc34)cccc2c1` as the molecule, how does the growth read?
A: 61.8% (inactive)

Q: How did the growth turn out when `COc1ccc(-c2cnc3c(-c4cccc5cnccc45)cnn3c2)cc1` was run?
A: 47.9% (inactive)

Q: How did the growth turn out when `CCN(CC)c1ccc(/C=N\NC(=O)c2cccc(Nc3ccnc(C(F)(F)F)c3)c2)c(O)c1` was run?
A: 24.6% (inactive)

Q: `NC(N)=N/N=C/c1ccc(-c2ccc(-c3cc(Cl)cc(Cl)c3)s2)cc1` was tested. Which growth did it give?
A: -47.1% (active)

Q: Which growth does the source give for `COC(c1ccc2c(c1)OCO2)C(C)Br` (stereo not given) here?
A: 93.4% (inactive)

Q: For `CNS(=O)(=O)Oc1ccc(-c2sc3cc(OS(=O)(=O)NC)ccc3c2C(=O)c2ccc(OCCN3CCCCC3)cc2)cc1`, which growth is on record?
A: 63.1% (inactive)

Q: How did the growth turn out when `O=C(CCNCc1ccccc1)c1ccccc1` was run?
A: 98.2% (inactive)

Q: How did the growth turn out when `N#CC1=C(N)Oc2c(ccc3ccccc23)C1c1cc(=O)oc2ccc(Cl)cc12` (stereo not given) was run?
A: 62% (inactive)

Q: `C[C@@H](C[C@H](CCOCc1cccnc1)c1ccccc1)c1cc2ccccc2o1` was tested. Which growth did it give?
A: 99.5% (inactive)
